# G9a block: G9a (human) methyltransferase inhibition; 350,000 tested, 8.8% active; Q96KQ7; G9a H3K9 monomethylation, AlphaScreen, 2 h; Potency, µM (top dose mostly 102 µM), inactives show at the highest dose activity, negative = inhibition, most hits filed as inhibitors; further: on the % scale 0 is the no-effect control and ±100 the full control effect; nearly all actives have a fitted effect of over 75% in size
#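 Chemiluminescent proximity detection of H3K9 monomethylation, read after 10 min bead incubation in the dark. Reaction: 20 nM G9a, 500 nM biotin-H3K9 peptide, 20 uM SAM cofactor, 2 h, room temperature, following 15 min enzyme-compound preincubation.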
# BAZ2B inh: blocks human BAZ2B; 360,000 tested, 4.4% active; Potency, µM (highest dose often 114 µM), for the others: top-dose activity change, negative = inhibition, most hits filed as inhibitors; Q9UIF8; AlphaScreen BAZ2B-H3K14Ac peptide displacement; further: on the % scale 0 is the no-effect control and ±100 the full control effect; nearly all actives have a fitted effect of over 60% in size
#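 Inhibition is scored as reduced AlphaScreen emission. The BAZ2B/b-H3(5-23)K14Ac complex (50 nM each) in PBS pH 7.4, 0.01% Tween-20 meets compound (up to 110 uM) for 30 min at RT before bead addition.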
# PLK1 PBD inh: inhibitors of human PLK1 polo-box domain binding; 360,000 tested, 2.8% active; Plk1 PBD binding of FITC phosphopeptide, fluorescence polarization; AID 720504; Potency, µM, for the others: max response, negative = inhibition, usual class: inhibitors; further: series mostly up to about 57 µM; on the % scale 0 is the no-effect control and ±100 the full control effect; nearly all actives have a fitted effect of over 65% in size
# ALOX12 inh: blocks human arachidonate 12S-lipoxygenase. purified 12hLO, xylenol orange hydroperoxide absorbance. 580,000 tested, 1.1% active. Potency, µM (titrated, usually from 108 µM), for the others: at the top dose activity change, negative = inhibition, most hits filed as inhibitors. AID 1671190. P18054; further: on the % scale 0 is the no-effect control and ±100 the full control effect
#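 Purified human 12hLO (150 nM final) in 25 mM Hepes, 0.01% Triton X-100, pH 7.0 was preincubated 15 min at room temperature with compound. Then 40 uM arachidonic acid was added, 30 min. Hydroperoxide was read by Fe-XO absorbance ratio 573/405 nm.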
# JMJD2A Tudor inh: JMJD2A Tudor domain (human) inhibition; O75164; AlphaScreen JMJD2A-Tudor / H3K4me3 peptide binding; Potency, µM (highest dose often 114 µM), without a hit: top-dose activity change, negative = inhibition, usual class: inhibitors; 390,000 tested, 4.4% active; AID 504339; further: on the % scale 0 is the no-effect control and ±100 the full control effect; nearly all actives have a fitted effect of over 50% in size
# HP1b binding inh: HP1-beta chromodomain-methylated histone interaction inhibition | 390,000 tested, 0.56% active | AlphaScreen HP1-beta / biotin-H3K9me3 peptide binding | Potency, µM (doses to about 114 µM), for inactives: top-dose activity change, negative = inhibition, hits mostly inhibitors | AID 540317 | P83916; further: nearly all actives have a fitted effect of over 70% in size
#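 AlphaScreen: HP1-beta (50 nM) preformed 30 min with biotin-H3(1-18)K9me3 peptide (50 nM) in PBS pH 7.4, 0.01% Tween-20. Compound added for 30 min at RT, then streptavidin donor/nickel chelate acceptor beads (10 ug/mL) for 30 min.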
# * marks the source's active call; other numbers are inactive results; ? = inconclusive; . = no result given; ! = repeats disagree; [ ] = dose if it differs, or a comment. A selection: hits, their analogues and other compounds. The true share with any hit is near 9%. The call rests on the fitted dose curve; in most records, active means well fitted curve in the direction sought with a large enough effect; inconclusive means small, poorly fitted or top-dose-only effect, or another doubt; inactive means no such curve, though single readings can be large; an effect the other way counts as inactive or inconclusive. Potency means the concentration at half of the fitted maximal effect.
SMILES,G9a block,BAZ2B inh,PLK1 PBD inh,ALOX12 inh,JMJD2A Tudor inh,HP1b binding inh
COc1cccc(Oc2cn[nH]c2-c2ccc(OCC(=O)NN)cc2O)c1,-3%,-22%,38µM*,-26%,?,17%
Cc1ccc(OCc2cc(=O)n3c(-c4ccccc4)csc3n2)cc1,5%[59 µM],5%,.,-18%,?,29%
COc1ccccc1C1Nc2cccc3cccc(c23)N1,?,50µM*,-16%,?,50µM*,?
CC[N+](CC)(CCNC(=O)C(=O)NCC[N+](CC)(CC)Cc1ccccc1Cl)Cc1ccccc1Cl,18%[59 µM],.,.,-14%,.,.
C#CCOCCOCCOCCNc1nc(N2CCN(C(=O)CCCCCCCCCCNC(=O)[C@@H](CCSC)n3cc(CCO)nn3)CC2)nc(N2CCN(C(=O)CCCCCCCCCCNC(=O)[C@H](CCCN=C(N)N)n3cc(C[C@@H](C)CC)nn3)CC2)n1,-15%[2.33 µM],50µM*,15%,.,45µM*,-32%
CCN1CCN(CC(O)COCc2cc(OC)c(OC)c(OC)c2)CC1 (configuration not stated),-44%,-30%,-14%,-22%,-21%,8%
Cc1ccc(S(=O)(=O)/N=C2/NC(=O)/C(=C/c3ccc(Br)o3)S2)cc1,?,?,?,1µM*,?,-9%
CCOCCCNCc1ccc(OCCC(C)C)c(OC)c1,?,56µM*,-10%,-25%,?,-33%
CN1CCN(S(=O)(=O)c2ccc(N(C)Cc3ccc(OC(F)F)cc3)c([N+](=O)[O-])c2)CC1,9%[0.501 µM],50µM*,-1%,?,?,?
C=CCn1cccc(C(=O)Nc2cc(OC)cc(OC)c2)c1=O,2%,3%,-10%,7%,-18%,-11%
CN(C(=S)Nc1cccnc1)c1ccc(O)cc1,1.6µM*,-10%,-7%,?,?,?
C/C(=N/Nc1ccc(C(=O)O)cc1)c1ccc(O)c(O)c1O,3.5µM*,-33%,-19%,1%,10µM*,7%
COc1ccc(C2=NS(=O)(=O)N(C)C(C(=O)N(C)Cc3ccccc3)=C2)cc1OC,14µM*!,-2%,?,211%,5µM*!,38%
Cc1cccc(C)c1NC(=O)CCCSc1nnc(N)s1,50µM*,-3%,-8%,-1%,-2%,48%
Cc1cc(C)n(CCc2nc(-c3cc4ccccc4o3)cs2)n1,16%[59 µM],.,-18%,?,-2%,14%
O=C1CC(Sc2ccc(Cl)cc2)C(=O)N1Cc1ccncc1 (configuration not stated),.,-4%,-24%,0%,3%,68%
COc1ccc(/C=C/C(=O)Nc2nc(C)cc(C)n2)cc1OC,.,9%,30µM*,0%,50µM*,?
COc1ccc(S(=O)(=O)N2CCN(Cc3ccccc3[N+](=O)[O-])CC2)cc1,.,.,-15%,?,3.2µM*,?
COC1CCCN(c2cc(-c3ccc(Cl)cc3)nc3c(C)noc23)C1 (configuration not stated),.,.,.,2%[176 µM],.,.
Cn1c(=O)c(C(=O)CN2CCCc3ccccc32)c(N)n(Cc2ccccc2)c1=O,?,-61%,-15%,-24%,?,1%
COc1cc(NC(=O)c2cc([N+](=O)[O-])ccc2NC(=O)CNCc2ccccn2)cc(OC)c1,0%,?,-5%,19%,79µM*,6%
CCCN1C(CC(C)C)=NS(=O)(=O)c2cc(NC(=O)c3ccco3)ccc21,.,.,.,4%,.,.
CCC1(C)Cc2c(sc3nc(NN)n(C)c(=O)c23)CO1 (configuration not stated),45µM*,15%,3%,?,-13%,1%
Cc1ccccc1-n1c(SCc2c(C)noc2C)nnc1-c1cccnc1,40µM*,3%,?,436%,-1%,60%
CCOC(=O)c1ccc(NC(=O)C2CCN(S(=O)(=O)CC)CC2)cc1,-4%[59 µM],4%,2%,0%,-16%,23%
SMILES,G9a block,BAZ2B inh,PLK1 PBD inh,ALOX12 inh,JMJD2A Tudor inh,HP1b binding inh
CCc1noc(-c2ccn3c(CNC(=O)c4cccc(Cl)c4)nnc3c2)n1,.,.,.,34%,.,.
CCOC(=O)N1CCN(C(=O)CN2C(=O)COc3ccc(C(C)(C)C)cc32)CC1,?,38%,?,11%,89µM*,-3%
Cc1cc2cc(CN(CCCO)S(=O)(=O)c3cccc4nsnc34)c(=O)[nH]c2cc1C,-10%,?,-15%,5%,-30%,-4%
CN(Cc1cc(=O)n2ccsc2n1)C1CCCCC1,50µM*,-31%,-10%,1%,-3%,27%
Oc1ccc2ccccc2c1N=Nc1ccccc1F,2.2µM*,2.8µM*,-13%,18%,3.5µM*,?
Cc1ccc(S(=O)(=O)Nc2ccc3c(c2)n(C)c(=O)n3C)c(C)c1,.,-14%,-11%,-7%,-7%,21%[57 µM]
CN1CCN(C(=S)C(=O)NCc2ccccc2)CC1,6%,-9%,-6%,0%,-21%,18%
CN1CCN(CC(=O)N2c3ccccc3Sc3ccccc32)CC1,-37%,-2%,-10%,?,-1%,48%
Cc1cc(NC(=O)c2ocnc2C)no1,21%,1%,24µM*,-13%,?,-10%
Cc1cc(C)c(C)c(OCCCOc2cccc3cccnc23)c1,-25%[59 µM],1%,0%,-22%,-7%,24%
O=[N+]([O-])c1ccccc1C1Nc2cccc3cccc(c23)N1,2.8µM*,32µM*,-18%,?,40µM*,?
CCOC(=O)CN1C(=O)S/C(=C\c2ccc(-c3ccc(C(=O)O)c(Cl)c3)o2)C1=O,50µM*,?,-23%,?,79µM*,-13%
O=C1CN(C(=O)COc2ccc([N+](=O)[O-])cc2Cl)c2ccccc2N1,-6%[12.7 µM],-5%,-1%,-13%,-28%,22%
S=C(Nc1ccccc1Cl)N1CCOCC1,9%[59 µM],-7%,-11%,-13%,-9%,14%
CCOC(=O)C1=C(C)N(C[C@@H]2CC[C@@H](Cc3ccc(-c4ccccc4)cc3)O2)C(=O)NC1c1ccc(Cl)cc1 (some centres not stated),.,.,-9%,-4%,-21%,17%
COc1ccc(-c2ccc(CCC(=O)O)n2-c2ccccc2O)cc1,?,?,-8%,?,?,16%
CCN(CC)c1ccc(NC(=O)C(C)C)cc1,11µM*,-3%,-6%,?,?,5%
Cc1ccc(S(=O)c2snnc2C)cc1 (configuration not stated),-4%,0%,-14%,20%,-15%,24%
